Molecules are shown by their SMILES.

The target in assay [1] is High affinity nerve growth factor receptor (Homo sapiens) (UniProt P04629). The settings on record: at 1 µM.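 Also: each value is the mean percent inhibition of TRKA.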
Assay [2] addresses BDNF/NT-3 growth factors receptor (Homo sapiens) (UniProt Q16620). The settings on record: at 0.1 µM.
Assay [3] has the same target. The settings on record: at 1 µM.
The target of assay [4] is NT-3 growth factor receptor (Homo sapiens) (UniProt Q16288). Particulars: at 0.1 µM.
The target is the same in assay [5]. The settings on record: at 1 µM.
The target in assay [6] is T1, Tyrosine-protein kinase TXK (Homo sapiens) (UniProt P42681).
T1 sequence (whole entry): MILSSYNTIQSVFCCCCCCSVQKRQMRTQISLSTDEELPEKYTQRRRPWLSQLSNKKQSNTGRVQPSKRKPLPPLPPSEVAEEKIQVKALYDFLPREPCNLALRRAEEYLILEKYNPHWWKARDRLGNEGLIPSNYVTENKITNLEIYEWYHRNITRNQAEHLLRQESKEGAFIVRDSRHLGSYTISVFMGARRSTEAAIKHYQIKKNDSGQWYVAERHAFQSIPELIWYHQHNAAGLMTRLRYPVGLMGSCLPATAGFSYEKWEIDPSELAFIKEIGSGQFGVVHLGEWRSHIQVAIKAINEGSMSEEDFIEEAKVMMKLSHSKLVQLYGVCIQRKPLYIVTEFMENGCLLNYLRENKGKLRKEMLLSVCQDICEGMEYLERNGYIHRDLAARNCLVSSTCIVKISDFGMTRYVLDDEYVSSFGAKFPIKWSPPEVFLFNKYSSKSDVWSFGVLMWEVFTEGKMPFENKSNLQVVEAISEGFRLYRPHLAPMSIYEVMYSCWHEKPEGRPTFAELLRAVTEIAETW
Particulars: at 0.1 µM.

Assay [7] deals with T1, Tyrosine-protein kinase TXK (Homo sapiens). The settings on record: at 1 µM.
The target in assay [8] is Non-receptor tyrosine-protein kinase TYK2 (Homo sapiens) (UniProt P29597). The settings on record: at 0.1 µM.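 Also: each value is a mean of the inhibition readings.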
Assay [9] deals with T2, Dual specificity protein kinase TTK (Homo sapiens) (UniProt P33981).
T2 sequence (whole entry): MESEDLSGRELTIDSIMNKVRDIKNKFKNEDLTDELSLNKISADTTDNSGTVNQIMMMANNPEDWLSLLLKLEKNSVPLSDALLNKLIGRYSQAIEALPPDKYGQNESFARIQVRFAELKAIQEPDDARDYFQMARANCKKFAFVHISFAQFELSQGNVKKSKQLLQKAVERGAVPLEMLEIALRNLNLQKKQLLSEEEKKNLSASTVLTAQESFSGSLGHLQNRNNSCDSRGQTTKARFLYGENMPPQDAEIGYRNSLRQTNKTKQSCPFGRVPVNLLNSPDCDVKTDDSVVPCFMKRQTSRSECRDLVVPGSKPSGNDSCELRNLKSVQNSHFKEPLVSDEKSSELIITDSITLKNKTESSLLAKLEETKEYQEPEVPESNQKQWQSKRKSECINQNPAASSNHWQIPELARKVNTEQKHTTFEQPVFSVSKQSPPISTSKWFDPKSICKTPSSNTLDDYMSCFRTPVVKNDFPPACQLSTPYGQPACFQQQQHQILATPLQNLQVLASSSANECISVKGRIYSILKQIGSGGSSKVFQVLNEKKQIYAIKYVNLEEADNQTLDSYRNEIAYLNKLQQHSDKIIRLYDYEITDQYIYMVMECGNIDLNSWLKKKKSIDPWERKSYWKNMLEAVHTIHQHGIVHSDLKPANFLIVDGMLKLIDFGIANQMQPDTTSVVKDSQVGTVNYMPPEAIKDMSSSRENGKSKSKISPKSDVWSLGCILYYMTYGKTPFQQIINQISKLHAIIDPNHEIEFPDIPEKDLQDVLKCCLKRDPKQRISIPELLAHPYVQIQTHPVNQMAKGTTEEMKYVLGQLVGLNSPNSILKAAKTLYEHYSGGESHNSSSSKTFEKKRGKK
Particulars: at 1 µM.

Assay [10] addresses T3, Aurora kinase A (Homo sapiens) (UniProt O14965).
T3 sequence (whole entry): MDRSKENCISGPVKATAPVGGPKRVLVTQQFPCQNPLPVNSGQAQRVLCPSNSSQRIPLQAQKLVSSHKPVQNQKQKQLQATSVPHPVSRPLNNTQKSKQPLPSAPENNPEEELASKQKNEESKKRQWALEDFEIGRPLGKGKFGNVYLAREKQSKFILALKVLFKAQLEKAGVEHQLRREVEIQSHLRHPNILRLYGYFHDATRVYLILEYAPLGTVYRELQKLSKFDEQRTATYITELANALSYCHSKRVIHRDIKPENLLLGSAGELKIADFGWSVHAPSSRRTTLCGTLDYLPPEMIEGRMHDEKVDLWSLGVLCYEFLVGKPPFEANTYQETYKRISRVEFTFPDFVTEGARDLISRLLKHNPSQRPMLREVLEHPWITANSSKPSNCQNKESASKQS
The settings on record: at 0.1 µM.

Chain of BDNF/NT-3 growth factors receptor (Homo sapiens) (Q16620 32-822 limits assumed): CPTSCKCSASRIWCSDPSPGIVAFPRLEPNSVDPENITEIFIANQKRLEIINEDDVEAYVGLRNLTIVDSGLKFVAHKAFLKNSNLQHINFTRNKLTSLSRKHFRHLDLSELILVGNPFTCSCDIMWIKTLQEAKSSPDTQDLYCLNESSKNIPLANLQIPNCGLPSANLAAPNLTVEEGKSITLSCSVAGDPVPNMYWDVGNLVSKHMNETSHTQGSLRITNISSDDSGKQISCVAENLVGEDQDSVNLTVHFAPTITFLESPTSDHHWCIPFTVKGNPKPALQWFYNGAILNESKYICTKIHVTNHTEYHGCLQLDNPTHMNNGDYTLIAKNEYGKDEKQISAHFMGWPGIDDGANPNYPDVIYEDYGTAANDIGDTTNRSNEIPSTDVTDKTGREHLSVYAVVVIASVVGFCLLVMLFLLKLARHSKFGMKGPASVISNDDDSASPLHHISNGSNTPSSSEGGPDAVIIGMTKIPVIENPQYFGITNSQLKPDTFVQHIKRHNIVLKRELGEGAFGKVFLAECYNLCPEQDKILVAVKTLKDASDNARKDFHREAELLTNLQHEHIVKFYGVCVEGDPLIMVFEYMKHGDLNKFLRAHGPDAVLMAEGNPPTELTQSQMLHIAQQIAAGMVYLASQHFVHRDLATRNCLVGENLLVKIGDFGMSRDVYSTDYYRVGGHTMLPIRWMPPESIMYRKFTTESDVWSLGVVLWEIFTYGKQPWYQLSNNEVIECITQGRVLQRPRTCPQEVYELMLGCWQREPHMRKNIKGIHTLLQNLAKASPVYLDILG
Chain of Non-receptor tyrosine-protein kinase TYK2 (Homo sapiens) (P29597 whole entry): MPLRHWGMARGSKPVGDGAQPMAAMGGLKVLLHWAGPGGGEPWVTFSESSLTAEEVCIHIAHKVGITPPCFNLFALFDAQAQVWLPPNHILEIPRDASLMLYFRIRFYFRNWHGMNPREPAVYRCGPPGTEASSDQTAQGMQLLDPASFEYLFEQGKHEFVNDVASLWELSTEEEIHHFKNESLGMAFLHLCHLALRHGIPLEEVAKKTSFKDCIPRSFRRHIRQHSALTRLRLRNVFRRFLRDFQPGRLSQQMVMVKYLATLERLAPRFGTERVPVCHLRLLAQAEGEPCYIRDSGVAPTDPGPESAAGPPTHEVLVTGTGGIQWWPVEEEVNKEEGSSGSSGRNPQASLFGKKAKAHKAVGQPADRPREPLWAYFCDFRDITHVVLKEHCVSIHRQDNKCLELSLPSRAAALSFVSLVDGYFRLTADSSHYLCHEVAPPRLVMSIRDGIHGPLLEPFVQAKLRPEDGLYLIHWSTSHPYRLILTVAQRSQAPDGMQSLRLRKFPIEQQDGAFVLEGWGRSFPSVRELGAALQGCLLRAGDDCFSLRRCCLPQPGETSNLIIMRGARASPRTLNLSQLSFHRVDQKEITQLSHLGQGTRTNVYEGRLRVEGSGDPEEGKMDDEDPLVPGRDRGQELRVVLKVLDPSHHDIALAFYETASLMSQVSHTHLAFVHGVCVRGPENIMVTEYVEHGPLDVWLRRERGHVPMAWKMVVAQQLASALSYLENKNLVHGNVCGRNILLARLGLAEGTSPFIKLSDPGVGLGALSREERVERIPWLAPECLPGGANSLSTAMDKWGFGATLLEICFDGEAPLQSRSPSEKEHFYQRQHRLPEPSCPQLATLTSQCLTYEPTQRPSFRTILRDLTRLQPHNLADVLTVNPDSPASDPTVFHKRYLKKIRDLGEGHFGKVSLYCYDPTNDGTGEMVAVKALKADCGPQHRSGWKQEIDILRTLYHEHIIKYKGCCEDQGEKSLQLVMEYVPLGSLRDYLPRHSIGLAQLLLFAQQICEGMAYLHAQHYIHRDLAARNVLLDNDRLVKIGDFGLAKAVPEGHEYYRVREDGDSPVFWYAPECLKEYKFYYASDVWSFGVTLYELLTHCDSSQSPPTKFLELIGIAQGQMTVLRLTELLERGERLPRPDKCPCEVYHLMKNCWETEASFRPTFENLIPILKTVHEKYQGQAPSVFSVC
Chain of High affinity nerve growth factor receptor (Homo sapiens) (P04629 33-796 limits assumed): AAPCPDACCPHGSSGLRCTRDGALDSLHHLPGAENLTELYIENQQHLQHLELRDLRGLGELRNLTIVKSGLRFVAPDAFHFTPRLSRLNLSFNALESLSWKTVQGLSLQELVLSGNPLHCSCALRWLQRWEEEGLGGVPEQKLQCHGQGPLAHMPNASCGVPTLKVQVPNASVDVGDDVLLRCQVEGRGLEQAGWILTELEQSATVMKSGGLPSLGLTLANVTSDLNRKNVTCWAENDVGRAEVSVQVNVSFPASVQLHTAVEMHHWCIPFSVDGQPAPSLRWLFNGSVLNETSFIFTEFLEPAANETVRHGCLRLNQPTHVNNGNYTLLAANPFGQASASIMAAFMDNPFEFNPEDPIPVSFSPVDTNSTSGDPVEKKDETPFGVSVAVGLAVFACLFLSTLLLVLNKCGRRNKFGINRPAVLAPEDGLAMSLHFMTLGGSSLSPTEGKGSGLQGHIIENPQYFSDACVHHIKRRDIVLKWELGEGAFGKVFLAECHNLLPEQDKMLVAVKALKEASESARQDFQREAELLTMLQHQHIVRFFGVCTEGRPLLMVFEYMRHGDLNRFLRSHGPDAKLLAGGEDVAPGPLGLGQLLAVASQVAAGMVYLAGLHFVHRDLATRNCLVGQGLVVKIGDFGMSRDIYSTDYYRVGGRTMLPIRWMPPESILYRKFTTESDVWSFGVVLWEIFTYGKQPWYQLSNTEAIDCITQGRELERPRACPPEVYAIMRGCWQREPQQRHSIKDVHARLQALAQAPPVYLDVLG
Chain of NT-3 growth factor receptor (Homo sapiens) (Q16288 32-839 limits assumed): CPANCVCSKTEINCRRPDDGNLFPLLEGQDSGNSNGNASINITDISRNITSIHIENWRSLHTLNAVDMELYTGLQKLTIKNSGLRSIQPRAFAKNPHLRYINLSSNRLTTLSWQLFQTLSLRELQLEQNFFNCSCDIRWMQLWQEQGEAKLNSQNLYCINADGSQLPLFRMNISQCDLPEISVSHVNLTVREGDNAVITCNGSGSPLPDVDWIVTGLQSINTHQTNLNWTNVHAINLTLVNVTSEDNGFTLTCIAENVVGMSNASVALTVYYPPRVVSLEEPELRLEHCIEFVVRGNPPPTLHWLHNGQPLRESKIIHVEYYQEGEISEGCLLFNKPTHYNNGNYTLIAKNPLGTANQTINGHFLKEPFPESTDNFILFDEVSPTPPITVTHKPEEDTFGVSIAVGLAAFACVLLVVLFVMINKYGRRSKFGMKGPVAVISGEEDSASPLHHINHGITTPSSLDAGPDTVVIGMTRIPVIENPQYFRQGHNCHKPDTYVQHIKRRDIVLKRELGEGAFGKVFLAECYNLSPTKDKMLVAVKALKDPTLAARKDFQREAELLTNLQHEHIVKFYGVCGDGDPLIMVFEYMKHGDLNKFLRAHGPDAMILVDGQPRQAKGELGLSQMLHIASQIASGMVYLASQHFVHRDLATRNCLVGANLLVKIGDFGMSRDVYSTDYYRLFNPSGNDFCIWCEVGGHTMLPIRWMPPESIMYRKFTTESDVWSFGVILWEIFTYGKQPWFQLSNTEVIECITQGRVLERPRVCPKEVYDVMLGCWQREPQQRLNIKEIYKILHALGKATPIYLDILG

Usually inhibition stands for the change of the read-out against control, counted positive when it falls. Consider `O=C1NC(=O)C(N2CCc3ccccc32)=C1c1ccc(Cl)cc1`, for which the inhibition in [1] is 3.04%; in [2], 3.69%; in [3], 7%; in assay [4], 2.99%; in assay [5] it was 4.89%; in [6], 5.42%. Besides, the inhibition in assay [7] was 8.99%; in assay [8], -4.08%; in assay [9], 2.25%; in assay [10], 2.79%.
Regarding `Cn1cc(C=C2C(=O)Nc3cccnc32)c2ccccc21`, the inhibition in assay [1] is 66%; in assay [2], 25.3%; in assay [3] it was 75.5%; in assay [4] it was 20.5%; in assay [5] it was 71.6%; in assay [6], 2.53%. The inhibition was 6.47% in assay [7], -0.05% in [8], 22.8% in assay [9] and 5.95% in [10].
`CCn1c(-c2nonc2N)nc2c(N3CCCC3)nccc21`: the inhibition in assay [1] is 0.75%; in assay [2], -0.07%; in [3], 0.49%; in assay [4], -0.45%; in assay [5] it was -0.34%; in [6], -0.75%. The inhibition in assay [7] is -2.21%; in assay [8], 2.25%; in [9], -1.76%; in assay [10] it was -1.86%.
As to `CC1=C(C(=O)Nc2ccc3[nH]ncc3c2)C(c2ccc(Cl)c(Cl)c2)CC(=O)N1` (stereo not given), the inhibition is 0.57% in [1]; 1.67% in [2]; -0.28% in assay [3]; 2.34% in [4]; 1.92% in assay [5]; 1.64% in assay [6]. The inhibition in [7] was determined as 0.6%; in [8], 0.3%; in [9], 7.89%; in assay [10], 9.43%.
`COc1cc2ncn(-c3cc(O[C@@H](C)c4ccccc4Cl)c(C(N)=O)s3)c2cc1OC`: the inhibition is 6.09% in [1]; 5.59% in [2]; 18.6% in assay [3]; 6.76% in assay [4]; 32.5% in assay [5]; -1.39% in assay [6]. Besides, the inhibition was 5.82% in [7], -2.87% in assay [8], 9.98% in assay [9] and 4.95% in [10].
Take `COc1cc(C=NNc2ncnc3c2cnn3-c2ccccc2)ccc1O`: the inhibition amounted to 14.3% in assay [1]; 5.2% in assay [2]; 33.1% in assay [3]; 5.23% in [4]; 34.6% in assay [5]; 3.66% in assay [6]. Also, the inhibition was 5.94% in [7], -0.09% in assay [8], 10.5% in assay [9] and 23% in assay [10].
`COc1ccc(-c2coc3ncnc(N)c23)cc1`: the inhibition in assay [1] was 2.06%; in assay [2], 2.05%; in assay [3], 1.62%; in assay [4], 2.53%; in assay [5] it was 2.68%; in assay [6] it was 2.99%. Besides, the inhibition in assay [7] is 6.19%; in assay [8], -3.01%; in assay [9], 11.5%; in assay [10], 3.09%.
Take `CS(=O)(=O)Nc1ccc(N/C=C2\C(=O)Nc3ccccc32)cc1`: the inhibition in assay [1] was 46.7%; in assay [2], 11.2%; in [3], 58.6%; in assay [4], 14.1%; in assay [5] it was 57%; in [6], -1.93%. The inhibition in [7] was found to be 1.85%; in assay [8], 3.51%; in assay [9] it was 18.9%; in assay [10], 7.34%.
Take `c1cnn2ncc(-c3ccnc(Nc4ccc5c(c4)OCCO5)n3)c2c1`: the inhibition in [1] is 9.5%; in assay [2] it was 5.33%; in assay [3], 18.1%; in [4], 5.54%; in assay [5], 21.3%; in [6], 4.21%. The inhibition is 17.6% in [7], -1.73% in [8], 35% in assay [9] and 9.49% in assay [10].
With `CS(=O)(=O)CCNCc1nc(-c2ccc3ncnc(Nc4ccc(F)c(Cl)c4)c3c2)cs1`, the inhibition in assay [1] came out at 1.47%; in [2], 0.48%; in assay [3] it was 4.21%; in assay [4], 1.55%; in [5] it was 2.39%; in assay [6], 3.78%. Besides, the inhibition in assay [7] was 15.9%; in assay [8], -3.38%; in assay [9] it was 6.34%; in assay [10], 1.71%.
As to `Fc1cccc(COc2ccc(Nc3ncnc4cc(-c5ccc[nH]5)sc34)cc2Cl)c1`, the inhibition is 2.72% in [1]; 2.62% in [2]; 0.88% in [3]; 2.48% in assay [4]; 2.41% in assay [5]; 2.95% in assay [6]. Besides, the inhibition was 9.57% in assay [7], -1% in assay [8], 10.7% in assay [9] and -2.74% in [10].
Regarding `CCCN1CCC=C(c2ccc(Nc3nc(Nc4ccccc4C(N)=O)c4cc[nH]c4n3)c(C)c2)C1`, the inhibition in [1] was 6.59%; in assay [2] it was 3.01%; in [3], 6.47%; in assay [4] it was 2.46%; in [5], 3.13%; in assay [6] it was 6.59%. Besides, the inhibition is 13.1% in assay [7], -5.21% in assay [8], 70.7% in [9] and 6.15% in assay [10].
As to `COc1cc2c(cc1Nc1nc(N3CCc4ccccc43)c3cc[nH]c3n1)N(C(=O)CN(C)C)CC2`, the inhibition was 3.52% in assay [1]; -0.87% in [2]; 2.75% in [3]; -1.19% in assay [4]; 5.17% in assay [5]; 4.42% in [6]. In addition, the inhibition was 7.54% in assay [7], -1.57% in assay [8], 25.1% in assay [9] and 1.58% in assay [10].
Take `N#Cc1c(NC(=O)c2cccc3ccccc23)sc2c1CCCC2`: the inhibition is 1.26% in assay [1]; 2.03% in [2]; 2.36% in [3]; 2.33% in assay [4]; 2.63% in assay [5]; 2.34% in assay [6]. In addition, the inhibition is 4.42% in assay [7], -0.41% in [8], 0.69% in assay [9] and 2.42% in [10].
Take `COc1ccccc1Nc1ncc(-c2ccccc2)o1`: the inhibition in assay [1] was determined as 4.51%; in assay [2] it was 4.57%; in assay [3], 8.84%; in [4] it was 4.02%; in [5], 9.48%; in assay [6], 0.91%. In addition, the inhibition in assay [7] is 6.86%; in [8], -6.02%; in assay [9], 11.9%; in assay [10] it was 4.71%.
Turning to `CC1=C(C(=O)Nc2ccc3[nH]ncc3c2)C(c2ccc(F)cc2)NC(=O)N1` (stereo not given), the inhibition in assay [1] was 3.3%; in assay [2], 0.91%; in assay [3], 4.06%; in assay [4], 0.06%; in [5], 5.04%; in assay [6], 1.25%. Besides, the inhibition was 3.78% in [7], 1.26% in assay [8], 1.11% in assay [9] and 7.75% in assay [10].
As to `CN1CCC(C(=O)Nc2n[nH]c3nnc(-c4ccccc4)cc23)CC1`, the inhibition in [1] turned out to be 1.65%; in [2], 2.71%; in assay [3] it was 5.68%; in [4], 2.52%; in assay [5] it was 6.56%; in assay [6] it was 2.62%. The inhibition is 4.13% in [7], -3.53% in [8], 15% in assay [9] and 3.39% in [10].
